Experimental data taken from PubChem BioAssay AID1851 (National Center for Advancing Translational Sciences (NCATS), 2009).
The whole screen tested about 16,000 compounds, of which about 5,100 (32%) were called active. About 25% were inconclusive and are not listed. The list shows a part of the results. A number with no mark means an inactive call. Calls follow the shape of the dose curve; as a rule, active = well fitted curve in the direction sought with a large enough effect; inconclusive = small, poorly fitted or top-dose-only effect, or effect the other way; inactive = no such curve, though single readings can be large or run the other way.
% is scaled to controls: 0 for no effect and ±100 for the full control effect.

What follows are molecules tested against Cytochrome P450 3A4 (Homo sapiens) (UniProt P08684) (assay: Cytochrome panel assay with activity outcomes). Settings: recombinant CYP, pro-luciferin dealkylation, luminescence, p450-cyp3a4; series mostly up to 57.1 µM.
Cytochrome P450 3A4 (Homo sapiens), sequence (P08684 whole entry, looked up): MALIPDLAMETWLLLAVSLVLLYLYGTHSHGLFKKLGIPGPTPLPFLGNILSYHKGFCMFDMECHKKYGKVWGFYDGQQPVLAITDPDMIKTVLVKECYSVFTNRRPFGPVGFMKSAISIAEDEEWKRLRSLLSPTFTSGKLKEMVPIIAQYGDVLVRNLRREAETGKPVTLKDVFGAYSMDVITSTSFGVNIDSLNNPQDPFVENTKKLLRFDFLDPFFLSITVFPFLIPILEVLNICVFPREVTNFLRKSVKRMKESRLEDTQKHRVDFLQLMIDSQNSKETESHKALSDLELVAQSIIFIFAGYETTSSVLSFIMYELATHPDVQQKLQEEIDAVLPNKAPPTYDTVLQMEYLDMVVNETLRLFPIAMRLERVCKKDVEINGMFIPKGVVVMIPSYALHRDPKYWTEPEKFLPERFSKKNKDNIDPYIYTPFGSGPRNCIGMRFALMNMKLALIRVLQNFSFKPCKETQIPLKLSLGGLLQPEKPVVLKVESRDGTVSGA
In the case of Cc1cc2c(cc1C)NC1=C(N2)O[C@H](c2c[nH]c3ccc(COc4ccccc4)cc23)C1=O, the AC50 is reported as 3.98 µM (active).
Molecule CCOc1c2ccc(C(=O)NCCc3cccs3)cc2nn1CC has an activity, negative = inhibition of -0.473% [at 2.29 µM].
CNc1nc(-c2ccccc2C(F)(F)F)nc2ccccc12 was tested, and the AC50 was “inactive”.
In the case of Cc1ccc2c(c1)nnn2C1CCN(S(=O)(=O)c2ccc(C(=O)N3C(C)CCCC3C)cc2)CC1 (configuration not stated), the AC50 is reported as 1.41 µM (active).
For COc1ccc2[nH]cc(CCNc3ncnc4ccc(-c5ccccc5CN(C)C)cc34)c2c1, the AC50 was 1.58 µM (active).
For O=c1c(-c2cccs2)nc2cnc(Oc3ccccc3)nc2n1C1CC1, the AC50 was “inactive”.
Work on COc1cccc(-c2[nH]nc3c2C(c2ccc(C)o2)C(C#N)=C(N)O3)c1 (configuration not stated) yielded an activity, negative = inhibition of -27.5% [at 2.29 µM].
COc1cccc(-c2nc(NC3CC3)c3ccccc3n2)c1 was tested, and the AC50 was 1.26 µM (active).
N[C@@H]1[C@@H]2[C@@H]3C[C@H]4N(CC[C@@]14C(=O)C(=O)O)CC3=CCO[C@@H]2CC(=O)O gave an activity, negative = inhibition of -11.7% [at 11.4 µM].
In the case of O=C(CSCc1ccccc1Cl)NN1C(=O)c2ccccc2C1=O, the AC50 is reported as 14.1 µM (active).
For CC(C)c1cccc2nc3c(c([Si](C)(C)C)c12)Cn1c-3cccc1=O, the AC50 was 10 µM (active).
For NS(=O)(=O)c1cc2c(cc1Cl)NC(CSCc1ccccc1)=NS2(=O)=O, the AC50 was 12.6 µM (active).
CCCCCCN1Cc2ccccc2C1 was tested, and the AC50 was “inactive”.
O=C(O)c1cc(S(=O)(=O)NCC2CCCO2)ccc1Cl (configuration not stated) was tested, and the AC50 was “inactive”.
O=C1C2=CC[C@H]3C(=O)N(c4cccc(Oc5ccccc5)c4)C(=O)[C@@H]3[C@@H]2[C@H](O)[C@@H]2O[C@H]12 showed an activity, negative = inhibition of -4.92% [at 11.4 µM].
With COc1cccc(NC(=O)c2cc(-c3cccnc3)nc3c(Cl)cccc23)c1 the AC50 was 2.24 µM (active).
For O=C(c1csnn1)N1CCC2(CC1)CN(c1ccccc1)C2, the AC50 was “inactive”.
With CCC(CC)C(=O)Nc1c2cnn(-c3ccccc3)c2nc(=O)n1-c1ccccc1 the AC50 was “inactive”.
With Cc1ccccc1-c1nccc(NCc2cccs2)n1 the AC50 was 2 µM (active).
CN[C@@H]1[C@H](O[C@@H]2O[C@H](CO)[C@@H](N)[C@H](O)[C@@H]2O)O[C@H]2C[C@@H](N)[C@@H](O[C@H]3[C@@H](O)[C@H](O)[C@H](N)C[C@@H]3N)O[C@H]2[C@H]1O was tested, and the AC50 was “inactive”.
Nc1ccc(N2CCN(C(=O)c3ccco3)CC2)cc1 was tested, and the AC50 was “inactive”.
In the case of CCOC(=O)c1oc2ccccc2c1NC(=O)c1ccc(S(=O)(=O)N(C)C)cc1, the AC50 is reported as 14.1 µM (active).
Cc1noc(C)c1-c1nc(NC2CCNCC2)c2ccccc2n1 was tested, and the AC50 was “inactive”.
O=C(c1cc(C(F)(F)F)cc(C(F)(F)F)c1)N1CCC[C@@]2(CCN(Cc3ccncc3)C2)C1 was tested, and the AC50 was 0.501 µM (active).
For CSc1nc2ccccc2cc1/C=C(\C#N)c1ccc(Cl)cc1Cl, the activity, negative = inhibition was 25.6% [at 11.4 µM].
For CCOc1c2ccc(C(=O)NCCCCc3ccccc3)cc2nn1C, the AC50 was “inactive”.
With CSc1nsc(SC)c1NC(=O)OCc1ccccc1 the AC50 was 22.4 µM (active).
With O=C1c2cccc3cccc(c23)C(=O)N1CC1CCN(CC(O)COc2ccc3ccccc3c2)CC1 (configuration not stated) the AC50 was 7.94 µM (active).
CNC(=S)N1N=C(c2ccc(OC)cc2)CC1c1ccc(N(C)C)cc1 (configuration not stated) was tested, and the AC50 was 3.98 µM (active).
O=C(Oc1ccccc1)N1CCC2(CCCN(c3ccccn3)C2)CC1 was tested, and the AC50 was 25.1 µM (active).
In the case of CCOc1ccc(NC(=O)c2oc3ccccc3c2NC(=O)CC)cc1, the AC50 is reported as 15.8 µM (active).
For CCOC(=O)c1cnc2cc(-c3ccc(C)cc3)nn2c1-c1ccccc1, the AC50 was 20 µM (active).
In the case of CC(=O)NCCC(=O)Nc1sc2c(c1-c1nc3ccccc3[nH]1)CCCC2, the AC50 is reported as 12.6 µM (active).
In the case of C[C@H](NC(=O)/C(C#N)=C/c1ccc(O)c(O)c1)c1ccccc1, the AC50 is reported as 3.16 µM (active).
With COC(=O)[C@@]1(Cc2ccccc2)[C@H]2c3cc(C(=O)N4CCCC4)n(Cc4nc5ccccc5[nH]4)c3C[C@H]2CN1C(=O)c1ccccc1 the AC50 was 1.26 µM (active).
For COc1cc(CNn2nnnc2N)ccc1OCc1c(Cl)cccc1Cl, the AC50 was 0.562 µM (active).
In the case of CN1CCc2ccccc2[C@@H]1Cc1ccccc1NC(=O)c1sc2ccccc2c1Cl, the AC50 is reported as 1.58 µM (active).
CC(=O)c1ccc(S(=O)(=O)NC(=O)NC2CCCCC2)cc1 was tested, and the AC50 was “inactive”.
For O=C(NCc1cccnc1)C1COc2ccccc2O1 (configuration not stated), the AC50 was 5.01 µM (active).
With Cc1ccccc1NC(=O)CSc1nnc(-c2ccccc2)n1-c1ccccc1 the AC50 was 3.55 µM (active).
Work on Cn1c(=O)n2n(c1=O)[C@H]1[C@H](O)[C@H]3O[C@@H]3/C(=N/OC[C@@H](O)COCc3ccco3)[C@@H]1CC2 yielded an activity, negative = inhibition of -23.8% [at 11.4 µM].
For ON(CCc1ccncc1)Cc1ccccc1, the AC50 was 1 µM (active).
With COc1c(/C=N/Nc2nc(N3CCCCC3)nc(N3CCCCC3)n2)cccc1[N+](=O)[O-] the AC50 was 3.98 µM (active).
CCC(=O)OCC(=O)[C@@]1(OC(=O)CC)[C@H](C)C[C@@H]2[C@H]3CCC4=CC(=O)C=C[C@]4(C)[C@]3(Cl)[C@@H](O)C[C@@]21C gave an activity, negative = inhibition of -13.1% [at 25.6 µM].
With O=C(NC(=S)Nc1cccc(Cl)c1N1CCCCC1)c1cccs1 the activity, negative = inhibition was -1.51% [at 2.29 µM].
COc1ccc(/C(C)=N/NC(=O)c2ccc(CSc3cccc4cccnc34)cc2)cc1OC was tested, and the AC50 was 3.16 µM (active).
O=C(NCC(c1cccs1)N1CCOCC1)c1ccco1 (configuration not stated) was tested, and the AC50 was “inactive”.
In the case of COCCNc1ncnc2ccc(-c3ccoc3)cc12, the AC50 is reported as “inactive”.
C/C(=N/OC(=O)c1cccc(Cl)c1)c1nccs1 was tested, and the AC50 was “inactive”.
In the case of Cc1ccc(SCCNC(=S)Nc2ccc(C)c(C)c2)cc1, the AC50 is reported as 6.31 µM (active).
CC1CCN(CC[C@H]2CCCN2S(=O)(=O)c2cccc(O)c2)CC1 was tested, and the AC50 was “inactive”.
For N#CC1=C(SCC(N)=O)NC2=C(C(=O)c3ccccc32)C1c1ccc(Cl)cc1 (configuration not stated), the AC50 was 10 µM (active).
In the case of Cc1nn(C(C)C(=O)Nc2ccc(Cl)cn2)c(C)c1[N+](=O)[O-] (configuration not stated), the AC50 is reported as 15.8 µM (active).
For O=C1OC2CC3CC1CC(O)(C3)C2 (configuration not stated), the AC50 was “inactive”.
Cc1ccc(-n2c(=O)[nH]cc(C(=O)N3CCc4ccccc43)c2=O)cc1 was tested, and the AC50 was “inactive”.
Cc1ccc(Cn2nnc3c(=O)[nH]c(C4CCCN(C(=O)Nc5ccc(F)cc5F)C4)nc32)cc1 (configuration not stated) was tested, and the AC50 was 7.08 µM (active).
With O=C1N=C2SCCN2/C1=C\c1c(Cl)cccc1Cl the AC50 was 10 µM (active).
For CN1CCN(CCC=C2c3ccccc3Sc3ccc(S(=O)(=O)N(C)C)cc32)CC1, the AC50 was 12.6 µM (active).
CC1CCN(S(=O)(=O)c2ccc3c(c2)C(=NO)c2cc(S(=O)(=O)N4CCC(C)CC4)ccc2-3)CC1 gave an activity, negative = inhibition of -0.656% [at 2.29 µM].
With Cc1cn([C@H]2C[C@H](O)[C@@H](COC(N)=O)O2)c(=O)[nH]c1=O the activity, negative = inhibition was -22.2% [at 11.4 µM].
For CCOC(=O)c1c(NC(=O)CCCN2CCOCC2)sc2c1CC(C)(C)OC2, the AC50 was 7.08 µM (active).
In the case of COC(=O)C1(Cc2ccccc2)C2c3cc(C(=O)N4CCCC4)n(Cc4ccc(OC(F)(F)F)cc4)c3CC2CN1C(=O)c1ccccc1 (configuration not stated), the AC50 is reported as 3.16 µM (active).
In the case of COc1ccc(/C=C2\SC(=O)N(CCNC(=O)C3CC(=O)N(c4ccccc4)C3)C2=O)cc1 (configuration not stated), the AC50 is reported as 2.82 µM (active).
In the case of Cc1ccc(/C=N/n2c(COc3ccccc3)n[nH]c2=S)s1, the AC50 is reported as “inactive”.
For Cc1cc(C(=O)N[C@@H](c2ccccc2)[C@]2(C)C[C@H]2[C@@H](C)C(=O)Nc2ccc3ccccc3c2)n(C)n1, the AC50 was 0.794 µM (active).
In the case of CCn1c(-c2ccccc2Cl)nn(CC(=O)Nc2ccc(OC)cc2)c1=S, the AC50 is reported as 5.01 µM (active).
In the case of O=C(O)CCCCCNC(=O)c1ccncc1, the AC50 is reported as “inactive”.
With COc1cccc(-c2nccc(NCc3cccnc3)n2)c1 the AC50 was 1.26 µM (active).
In the case of C=CCNc1cnn(-c2ccc(C)cc2)c(=O)c1Cl, the AC50 is reported as 4.47 µM (active).
In the case of CN1Cc2c(C(=O)OC(C)(C)C)ncn2-c2ccsc2C1=O, the AC50 is reported as “inactive”.
For Cc1nc2nc(C)c(CCC(=O)NCCCN3CCN(c4cccc(Cl)c4)CC3)c(C)n2n1, the AC50 was “inactive”.
For N#CCCn1c(=O)c(-c2cccc(C#N)c2)nc2cnc(Oc3cccc(Cl)c3)nc21, the AC50 was “inactive”.
With COc1ccc(-c2cc(-c3c(O)c(OC)c4occc4c3OC)[nH]n2)cc1OC the AC50 was 7.94 µM (active).
CCCCCCCCCCCCCCCCCCNC(=O)OC[C@@H](COP(=O)([O-])OCC[n+]1ccsc1)OC was tested, and the AC50 was “inactive”.
In the case of CCOC(=O)CNc1c(-c2ccccc2)nc2ccc(Cl)cn12, the AC50 is reported as “inactive”.
In the case of CSc1c(-c2ccccc2)nc2ccccc2c1C(=O)O, the AC50 is reported as “inactive”.
CC1(C)Oc2cc(N)c([N+](=O)[O-])cc2O1 was tested, and the AC50 was “inactive”.
With COC(=O)/C(=C\C(=O)c1ccccc1)Nc1cccc(C(F)(F)F)c1 the AC50 was “inactive”.
With COc1ccc(C(Cl)=C(c2ccc(OC)cc2)c2ccc(OC)cc2)cc1 the activity, negative = inhibition was -23.8% [at 25.6 µM].
For CCOc1cc(CNCCc2ccc(S(N)(=O)=O)cc2)cc(Cl)c1OCc1ccccc1, the AC50 was 0.447 µM (active).
For Cn1cccc1C(=O)N1CCC[C@@]2(CCN(Cc3cc(C(F)(F)F)cc(C(F)(F)F)c3)C2)C1, the AC50 was 15.8 µM (active).
In the case of O=C(O)CCC(=O)N1CCC[C@H]1C(=O)O, the AC50 is reported as “inactive”.
For COc1ccc(C(=O)Nc2ccc(OCC(F)(F)C(F)F)c(C(F)(F)F)c2)cc1OC, the AC50 was “inactive”.
With CN1CCN(NC(=O)c2ccccc2F)CC1 the AC50 was “inactive”.
With COC(Cc1nnc(SC)n1-c1ccccc1)OC the AC50 was “inactive”.
For O=C1Nc2ccccc2C1=Nc1ccc(S(=O)(=O)Nc2nccs2)cc1, the activity, negative = inhibition was -1.93% [at 11.4 µM].
In the case of CCOc1ccc(N(C(C)C(=O)N/N=C(\C)c2cccc(NC(=O)c3ccccc3)c2)S(C)(=O)=O)cc1 (configuration not stated), the activity, negative = inhibition is reported as -20.9% [at 2.29 µM].
In the case of O=C1C[C@H](c2ccccc2)[C@@H](c2ccc(Br)cc2)O1, the activity, negative = inhibition is reported as 1.97% [at 11.4 µM].
In the case of Clc1ccccc1-c1nccc(NCCN2CCOCC2)n1, the AC50 is reported as 15.8 µM (active).
With COc1ccccc1CN1CCC2(CC1)CCN(S(C)(=O)=O)CC2 the AC50 was “inactive”.
In the case of CCOc1c2ccc(C(=O)NCc3ccc(OC(F)(F)F)cc3)cc2nn1CC, the activity, negative = inhibition is reported as -2.81% [at 2.29 µM].
For Clc1ccc(-c2nnc(-c3ccc(Br)cc3)c(N3CCSCC3)n2)cc1, the AC50 was “inactive”.
